Sampled rows, rich in hits. Any-hit rate of the full collection: about 8%.
ELG1 repair inh = blocks ELG1-dependent DNA repair in HEK293T cells; HEK293T ELG1-luciferase reporter, luminescence, 16 h; DNA damage induced by 5-fluorouridine; Potency, µM (titrated, usually from 46.1 µM), for the others: top-dose activity change, negative = inhibition, most hits filed as inhibitors; 2.3% of 330,000 active; note: potency is the fitted concentration of half-maximal effect; nearly all actives have a fitted effect of over 55% in size
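In this reporter screen, reduction of luminescence relative to DMSO vehicle indicated activity. Compounds and 5-fluorouridine were added together to 2,000 cells per well, incubated for 16 hr at 37 °C, then developed with ONE-Glo.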
Coupling enz = coupling enzyme interference in Giardia aldolase counter-screen | coupling enzyme system counterscreen, AmpLite Red fluorescence | activity change, negative = inhibition, % at 58.2 µM, hits read low | 0.67% of 290,000 active; in the data active = activity change below about -30%
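Coupling enzymes only (glyceraldehyde-3-phosphate) + compound, at 57.5 uM final, 10 min RT; add substrate/coupling/AmpLite Red mix, 20 min RT; fluorescence ex 525/em 598 nm. Actives flag coupling-system interference.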
TSHR antag = antagonists of human thyroid stimulating hormone receptor; P16473; TSHR-expressing cells, TSH-stimulated cAMP HTRF, 2 h; active compounds read low; activity change, negative = inhibition, % at 11.5 µM; 0.2% of 330,000 active;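 active = activity change below a set negative limit, meaning inhibition stronger than a set level, cut at about -70% in these data; inconclusive = activity change between two set negative limits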
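Antagonism was scored as loss of TSH-driven cAMP in TSHR cells, stimulated with 4nM TSH (EC80) for 2 hours at 37 deg C and detected by homogeneous HTRF competition immunoassay.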
Gal4-VP16 FLuc = counter-screen for ROR gamma inhibitors: Gal4-VP16 reporter | Drosophila S2 Gal4-VP16 UAS-luciferase, luminescence, 20 h | Potency, µM (series often up to 53.6 µM), for inactives: at the top dose activity, negative = inhibition, actives largely listed as inhibitors | 3.5% of 310,000 active | AID 2546;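 note: Gal4-VP16 expression switched on by copper sulfate through the metallothionein promoter; potency is the fitted concentration of half-maximal effect; nearly all actives have a fitted effect of over 50% in size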
RORg inh = blocks mouse ROR gamma transcriptional activity; Potency, µM (highest dose often 53.6 µM), without a hit: at the highest dose activity change, negative = inhibition, usual class: inhibitors; Drosophila S2 Gal4-RORgamma UAS-luciferase reporter, 20 h; AID 2551; P51450; 5.4% of 310,000 active; note: potency is the fitted concentration of half-maximal effect; nearly all actives have a fitted effect of over 60% in size
Target sequence (P51450 whole entry, looked up, the tested form may be a part): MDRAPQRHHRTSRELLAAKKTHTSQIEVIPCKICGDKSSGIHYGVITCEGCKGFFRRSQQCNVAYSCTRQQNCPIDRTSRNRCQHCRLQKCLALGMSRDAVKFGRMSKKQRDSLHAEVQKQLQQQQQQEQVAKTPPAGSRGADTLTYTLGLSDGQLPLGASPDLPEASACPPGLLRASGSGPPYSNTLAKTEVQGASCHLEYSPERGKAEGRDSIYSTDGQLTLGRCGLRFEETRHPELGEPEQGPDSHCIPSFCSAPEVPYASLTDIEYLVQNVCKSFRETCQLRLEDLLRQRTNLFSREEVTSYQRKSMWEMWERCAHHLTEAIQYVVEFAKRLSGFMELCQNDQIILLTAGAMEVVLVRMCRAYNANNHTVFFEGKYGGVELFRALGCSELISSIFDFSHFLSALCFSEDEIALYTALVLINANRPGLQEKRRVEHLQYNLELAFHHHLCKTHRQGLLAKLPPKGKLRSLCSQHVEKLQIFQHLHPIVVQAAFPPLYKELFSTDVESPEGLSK
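Using a luciferase readout, inhibitors were identified by reduced reporter activity in Drosophila cells coexpressing a copper-inducible Gal4–ROR gamma fusion and UAS-driven Photinus luciferase, incubated 20 hr after 700 uM copper sulfate.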
Active calls of the source: *; ? = inconclusive; . = no result shown; [ ] = another dose, or the depositor's remark. Unless noted, calls come from the whole dose curve; as a rule, active = well fitted curve in the direction sought with a large enough effect; inconclusive = small, poorly fitted or top-dose-only effect, or another doubt; inactive = no such curve, though single readings can be large; an effect the other way counts as inactive or inconclusive. % is set by controls: 0 for no effect and ±100 for the full control effect.

SMILES	ELG1 repair inh	Coupling enz	TSHR antag	Gal4-VP16 FLuc	RORg inh
O/N=C/c1ccc2cccc(O)c2n1	0%	-12	4	?	11µM*
Cc1cc(C)nc(-n2nc(C)cc2NC(=O)CNC2CCCCC2)n1	15%	0	4	6.3µM*	2.5µM*
Cc1cc(C)cc(C(=O)N[C@@H](C)C(=O)N2CCC3(CC2)NCCc2[nH]cnc23)c1	20%	.	-1	-1%	-2%
Cc1cc(Cl)c(S(=O)(=O)N2CCCCCC2)cc1OCC(N)=O	?	0	11	-1%	-8%
O=C1c2cc(O)cc(O)c2OC[C@@H]1c1ccc(O)c(O)c1	.	-2	.	-3%	1%
CN(C)C(=O)CSc1nnc(-c2cc(-c3cccs3)nc3ccccc23)o1	12µM*	-3	-7	-12%	-13%
CC(=O)Nc1cccc(NC(=O)CCN2C(=O)c3ccccc3S2(=O)=O)c1	15%	.	4	.	.
CC1(C)CCN2CCC(C)(C)c3c(O)ccc1c32	?	-30*	-3	?	?
CCN(CC(=O)Nc1c(F)cccc1F)C(=O)c1cc(C)oc1C	15%	.	11	.	.
C=CCNC(=S)N/N=C/c1ccc(-c2cc(Cl)ccc2Cl)o1	-1%	-3	18	-4%	2%
COCCNc1nc2c(c(=O)n(C)c(=O)n2C)n1Cc1cccc(C)c1	21µM*	0	2	10µM*	?
CCc1cc(-c2[nH]ncc2-c2ccc([N+](=O)[O-])cc2)c(O)cc1OC	0%	-5	-5	20µM*	13µM*
CC(=O)/C(=N/Nc1ccccc1)Sc1nnc(C(O)c2ccccc2)n1-c1ccccc1 (stereo unspecified)	-7%	2	2	-4%	-5%
Cc1[nH]n(-c2cccc3ccccc23)c(=O)c1/C=N/NC(=O)c1cccc([N+](=O)[O-])c1	?	10	10	3.5µM*	2.8µM*
COc1ccc(C(=O)NCc2cc(C)nc3ccccc23)cc1	?	-1	-10	?	?
O=S(=O)(NCCCCNS(=O)(=O)c1c(F)cccc1F)c1ccc2c(c1)OCCO2	5%	.	8	.	.
COc1ccccc1-n1cc(-c2ccc(Br)cc2)[nH]c1=S	1%	1	18	10µM*	4.5µM*
O=[N+]([O-])c1c(Cl)cc(Cl)cc1Cl	.	.	.	20%	-10%
CC(C)N1CCN(c2ccc(OC[C@@H]3CO[C@@](Cn4cncn4)(c4ccc(Cl)cc4Cl)O3)cc2)CC1	.	2	.	2%[17 µM]	12%[2.98 µM]
O=C(NNc1ncnc2sccc12)c1ccc(Cl)cc1	?	-1	-6	?	?
O=C(NC1CCCCCC1)C(=O)NC1CCCC1	?	0	3	-5%	25%
O=C(Oc1c(Cl)cc(Cl)c2cccnc12)c1cccc([N+](=O)[O-])c1	-17%	-8	13	.	0.28µM*
C=C1CC2C(=O)N(Cc3cc(OC)ccc3OC)C(C(=O)OCC)(C(=O)OCC)C1N2C(=O)OC(C)(C)C (stereo unspecified)	.	1	.	2%	15%
CC(=O)NC(=S)Nc1ccc(-c2nc3ccc(C)cc3s2)cc1	?	1	-7	1.8µM*	0.5µM*
CCCn1c(C)cc(C(=O)COC(=O)c2ccc[nH]c2=O)c1C	?	2	13	6.3µM*	4µM*
SMILES	ELG1 repair inh	Coupling enz	TSHR antag	Gal4-VP16 FLuc	RORg inh
O=C(NNC(=S)Nc1ccccc1)C1CCCCC1	14%	1	4	-4%	-34%
CCOc1cc(C2C(C#N)=C(N)OC(C)=C2C(C)=O)cc(Br)c1O (stereo unspecified)	4%	-1	12	10%	-14%
CCC1Sc2ccc(S(=O)(=O)CCC(=O)NCc3ccc(C)o3)cc2NC1=O (stereo unspecified)	2%	-5	2	3%	3%
COc1ccc(C(=O)NC(=S)Nc2ccccc2N2CCOCC2)cc1Br	?	-1	17	6.3µM*	6.3µM*
FC(F)(F)c1cccc(NCc2cn3cccnc3n2)c1	?	-52*	35	10%	24%
Cc1cc(NC(=O)COC(=O)C2CCN(S(=O)(=O)c3c(Cl)cccc3Cl)CC2)no1	-3%	7	-8	-5%	5µM*
Cc1ccc(S(=O)(=O)Nc2ccc(-c3ccc4nncn4n3)cc2)cc1	?	.	13	.	.
c1ccc2nc3c(nc2c1)[nH]c1ccccc13	?	-6	-12	-8%	?
COCCNc1nnc(SCC(=O)NNC(=O)c2ccccc2)s1	13%	2	-2	8%	-2%
CCOc1ccccc1Nc1nc(-c2sc(NC(=O)c3ccccc3)nc2C)cs1	-22%	-2	6	5%	?
Cc1ccc(C)c(N2N=C(C(=O)OCc3nnc(-c4ccccc4)o3)CCC2=O)c1	?	.	22	.	.
N#Cc1cc([N+](=O)[O-])ccc1NC(=O)COC(=O)C1CC2CCCC(C1)C2=O (stereo unspecified)	9.2µM*	.	30	.	.
CC1CN(C(=S)NC(=O)c2ccc([N+](=O)[O-])cc2)CC(C)O1 (stereo unspecified)	?	0	0	1.3µM*	0.45µM*
O=Cc1ccc(O)c2ncccc12	2.3µM*	-3	-3	0.56µM*	1µM*
CC(C)c1ccc(C(=O)NN2CCOCC2)cc1	3%	.	9	?	?
O=C(O)CCCCCN1C(=O)CSC1=S	-6%	4	32	-16%	5µM*
CSc1cccc(NC(=O)CCNS(=O)(=O)c2ccc3[nH]c(=O)oc3c2)c1	21%	.	9	3%	-10%
CCCOC(=O)c1c(NC(=O)CCC(=O)O)sc2c1CCCCC2	13%	23	-29	5%	8%
CO[C@H]1COC(=O)[C@H]2CCCN2C(=O)C/C=C\[C@@H](C)[C@H](OC)COC(=O)[C@@H](OCc2ccccc2)/C=C\[C@@H]1C	.	0	.	-4%[10 µM]	2%[10 µM]
OCCNC(=S)NCCc1ccccc1	0%	1	0	16%	-10%
CC(=O)c1ccc(NC(=S)Nc2cccc3ccccc23)cc1	?	-2	29	?	14µM*
CCCCC1=CC2=CC(=O)C(C)(OC(=O)c3cccs3)C(=O)C2=CO1 (stereo unspecified)	.	-2	.	5%	15%
CCn1c(=O)c(C(=O)NCc2ccccc2)c(O)c2ccccc21	-2%	-1	-10	16µM*	?
O=C(CCC(=O)Nc1ccccc1Cl)NNC(=O)C1CCCCC1	?	.	11	.	.
